# Compound activity (PubChem BioAssay)
# Ba/F3 V617F tox = reduced viability of JAK2V617F-dependent Ba/F3 cells, primary screen, JAK2V617F inhibitor project, cell-based, Ba/F3 EpoR-JAK2V617F, luminescence; inhibition, % at 5.6 µM; 1.1% of 220,000 active; ATP luminescence;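 active = inhibition above the campaign mean plus 3 SD over all tested compounds, cut at about 24% in these data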;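 also: cytokine-independent growth of Ba/F3 cells driven by EpoR plus mutant JAK2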
# GPR7 antag = GPR7 receptor antagonists, primary screen, cell-based, fluorescence, single concentration; 1.1% of 290,000 active; AID 1861, 2009; Neuropeptides B/W receptor type 1 (Homo sapiens), P48145; GPR7-expressing cells, fluorescence antagonist assay; inhibition, % at 4.4 µM; in the data active = inhibition above about 16%, passing the limit was not always enough;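 also: cells stimulated with the agonist NPW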
# Target sequence (P48145 whole entry, looked up): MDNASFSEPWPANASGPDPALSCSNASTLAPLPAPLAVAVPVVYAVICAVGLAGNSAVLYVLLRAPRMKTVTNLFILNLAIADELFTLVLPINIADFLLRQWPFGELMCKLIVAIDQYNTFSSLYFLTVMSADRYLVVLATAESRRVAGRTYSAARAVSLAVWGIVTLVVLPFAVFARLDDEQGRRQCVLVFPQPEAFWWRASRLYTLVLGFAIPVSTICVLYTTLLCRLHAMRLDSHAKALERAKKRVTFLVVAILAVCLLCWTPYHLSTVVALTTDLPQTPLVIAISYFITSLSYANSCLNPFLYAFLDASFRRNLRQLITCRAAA
# IEC-6 cytotox = cytotoxicity in IEC-6 intestinal epithelial cells, primary screen, cytotoxicity control for KLF5 inhibitor project, cell-based, luminescence | IEC-6 cytotoxicity, luminescence viability | inhibition, % at 5 µM | 0.78% of 290,000 active; in the data active = inhibition above about 22%
# BaF3 parental = parental Ba/F3 cell viability inhibition, counter-screen for JAK2V617F inhibitor project, murine pro-B, CellTiter-Glo luminescence. CellTiter-Glo ATP luminescence. inhibition, % at 5.6 µM. 1.1% of 220,000 active;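 active = inhibition above a per-campaign cutoff, the mean inhibition of all tested compounds plus 3 SD, cut at about 27% in these data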
# KLF5 inhibitor = KLF5 expression inhibitors, primary screen, DLD-1 cells, luminescence; DLD-1 KLF5 promoter-luciferase reporter; inhibition, % at 5 µM; AID 1700, 2009; 0.23% of 290,000 active;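 active = inhibition above a per-plate limit of that plate's mean compound inhibition plus 3 SD, cut at about 60% in these data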;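 also: higher means less KLF5 promoter-driven luciferase light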
# DNA FID counter = compounds displacing fluorescent DNA intercalator, primary screen, artefact control for HCV NS3 helicase inhibitor project, biochemical, FID fluorescence. DNA fluorescent intercalator displacement. inhibition, % at 7.9 µM. 0.17% of 290,000 active; in the data active = inhibition above about 37%;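 also: higher means more ethidium bromide displaced from hairpin DNA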
# A number is an active result; n = inactive; x = no result shown. Most compounds without a hit are left out; they make up all but 2.6% or so of the library.
SMILES,Ba/F3 V617F tox,GPR7 antag,IEC-6 cytotox,BaF3 parental,KLF5 inhibitor,DNA FID counter
COc1ccc(NC(=O)c2ccccc2NS(C)(=O)=O)cc1OC,n,n,n,n,n,n
C/C(CC(=O)Nc1ccc(Cl)cc1Cl)=N\NC(=O)c1ccncc1,n,n,n,n,n,n
COc1ccc(N(CC(=O)Nc2cc(Cl)ccc2OC)S(=O)(=O)c2c(C)noc2C)cc1,n,n,n,54,n,n
CC(=O)Nc1cc(OC(C)=O)c2nonc2c1OC(C)=O,101,n,100,103,115,n
Cc1ccc(C)c(N2CCN(C(=S)Nc3ccc4nc(N5CCN(C)CC5)cc(C)c4c3)CC2)c1,n,n,n,n,n,47
Nc1c(C(=O)NCc2ccccc2)nnn1Cc1ccccc1,n,n,n,n,n,n
Cc1c(Cl)cccc1NC(=S)N(C)CCC#N,n,n,n,n,n,n
COC(=O)Cc1ccc(NC(=O)c2ccc3c(c2)C(=O)N(Cc2cccnc2)C3=O)cc1,x,n,n,x,n,n
Cc1ccc(NC(=O)c2cnc(N3CCN(c4ccccn4)CC3)c3ccccc23)c(Br)c1,n,26,n,n,n,n
CCCN1CCN(C(=S)Nc2ccc3nc(N4CCN(CC)CC4)cc(C)c3c2)CC1,n,n,n,n,n,50
C[n+]1c2n(c3ccccc31)N=C(c1ccccc1)CS2,91,n,n,68,n,n
CC(C)N1CCc2c(sc(NC(=O)c3ccc4ccccc4c3)c2C(N)=O)C1,x,n,n,x,n,n
CC1CCC(C(C)C)C(OC(=O)Cn2c(-c3ccc(F)cc3)[n+](C)c3ccccc32)C1 (configuration not stated),98,54,n,82,n,n
CCOC(=O)C1(CCOC)CCN(Cc2nc(-c3cccs3)oc2C)CC1,n,n,n,n,n,n
Cn1c(C(=O)N2CCCC(C(=O)O)C2)cc2sccc21 (configuration not stated),n,n,n,95,n,n
COCCNC(=O)NC1(C(F)(F)F)Oc2ccc(Cl)cc2O1 (configuration not stated),46,n,n,39,n,n
COc1ccc(N2CCN(C(=O)c3ccc(CNS(=O)(=O)c4ccc(C)cc4)cc3)CC2)cc1,x,n,n,x,n,n
Cc1cc(C)cc(N(CCC(=O)O)S(=O)(=O)c2ccc3ccccc3c2)c1,n,n,n,n,n,n
CN1c2ccccc2N(C)C1c1ccc2c(c1)OCO2,71,n,n,61,n,n
c1ccc(CN2CCC(Nc3nc(-c4cccs4)nc4ccccc34)CC2)cc1,n,20,n,n,n,59
C=CCOc1ccc(CNc2nn[nH]n2)cc1OC,n,n,n,n,n,n
O=C(NNC(=S)Nc1ccc(F)cc1)c1ccccc1OC(F)F,n,n,n,n,n,n
COc1ccc2nc3cc(Cl)ccc3c(Nc3cc(CN4CCCC4)c(O)c(CN4CCCC4)c3)c2n1,x,n,n,x,n,103
COc1cc(OC)cc(C(=O)NC(=S)Nc2ccc(NC(=O)c3ccco3)cc2)c1,n,n,n,n,n,n
Cc1ccc2[nH]c3c(N4CCCCCC4)ncnc3c2c1,46,n,n,48,n,n
SMILES,Ba/F3 V617F tox,GPR7 antag,IEC-6 cytotox,BaF3 parental,KLF5 inhibitor,DNA FID counter
O=C(Nc1ccc(C2=NCCN2)cc1)c1ccc(Cl)c(C(=O)Nc2ccc(C3=NCCN3)cc2)c1,n,n,n,n,n,49
Cc1ccc2[nH]c3c(NCCN4CCOCC4)ncnc3c2c1,n,n,n,n,n,n
Cc1ccc(C2=NNC(C(O)C(O)C(O)C(O)CO)S2)cc1 (configuration not stated),n,n,n,n,n,n
N=C1/C(=C\c2ccc(-c3cccc(C(=O)O)c3)o2)C(=O)N=C2SC=C(c3ccccc3)N12,n,n,n,n,n,n
COC(=O)N(NC(=O)C(O)(CCC(C)C)CCC(C)C)c1ccccc1,n,24,n,n,n,n
COc1cccc(NC(=O)c2ccccc2NS(C)(=O)=O)c1,n,n,n,n,n,94
CC(C)(C)S(=O)(=O)/C(C#N)=C/c1sccc1C1OCCO1,n,n,n,n,n,n
COCCNC(=S)N(CCc1c(C)[nH]c2ccc(F)cc12)Cc1cccs1,n,20,n,n,n,n
